Results filed as inconclusive are left out. Active and inactive are the calls of the source. Unless noted, calls follow the shape of the dose curve; as a rule, active = well fitted curve in the direction sought with a large enough effect in the repeat runs; inconclusive = weak or mixed curves; inactive = no such curve, though single readings can be large; an effect the other way counts as inactive or inconclusive.
Legend:
[1] = qHTS assay to identify aromatase inhibitors - cell viability counter screen (AID 743084);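 also: cells stimulated with testosterone during compound exposure; nearly all actives have a fitted effect of over 55% in size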
[2] = target: Aryl hydrocarbon receptor (Homo sapiens) (UniProt P35869); experiment: qHTS assay to identify small molecule that activate the aryl hydrocarbon receptor (AhR) signaling pathway (AID 743085);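 also: HG2L7.5c1 human HepG2 liver cells with stably integrated DRE-driven firefly reporter; series mostly up to about 70 µM; nearly all actives have a fitted effect of over 15% in size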
In short: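 AhR agonist activity is inferred from enhanced light output of a DRE-controlled firefly luciferase reporter in HepG2 cells, measured with ONE-Glo following 24 h treatment at 37C.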

[3] = qHTS assay to identify small molecule that activate the aryl hydrocarbon receptor (AhR) signaling pathway - cell viability counter screen (AID 743086);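 also: HepG2 liver cells carrying the AhR DRE luciferase reporter; series mostly up to about 70 µM; nearly all actives have a fitted effect of over 45% in size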
In short: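 Cytotoxicity counter screen: CellTiter-Fluor signal (30 min, 37 C) in 4000 HepG2 cells/well carrying the DRE-luciferase reporter, following 24 h compound exposure at 37 C.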

[4] = target: Peroxisome proliferator-activated receptor gamma (Homo sapiens) (UniProt P37231); experiment: qHTS assay to identify small molecule agonists of the peroxisome proliferator-activated receptor gamma (PPARg) signaling pathway (AID 743094; active = well fitted activation curve with a large enough effect in the signal ratio in the repeat runs, not every such curve was filed as active; the % refers to the signal ratio)
In short: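 Quantitative HTS agonist mode: stable HEK293H line with UAS-beta-lactamase reporter under PPARg control, 17 h compound exposure at 37C, fluorescence after 1 h FRET substrate loading at room temperature.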

[5] = target: Peroxisome proliferator-activated receptor gamma (Homo sapiens) (UniProt P37231); experiment: qHTS assay to identify small molecule antagonists of the peroxisome proliferator-activated receptor gamma (PPARg) signaling pathway (AID 743191; calls by dose curve; also: series mostly up to about 63 µM; nearly all actives have a fitted effect of over 30% in size)
In short: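 Beta-lactamase reporter under UAS control in HEK293H PPARg-bla cells; compound treatment 17 h at 37C. Read-out: fluorescence intensity after 1 h room-temperature incubation with LiveBLAzer B/G FRET substrate.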

[6] = qHTS assay to identify small molecule antagonists of the peroxisome proliferator-activated receptor gamma (PPARg) signaling pathway - cell viability counter screen (AID 743194); also: nearly all actives have a fitted effect of over 55% in size
In short: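 Viability was measured as CellTiter-Glo luminescence in GeneBLAzer PPARg UAS-bla HEK293H cells. These cells had been exposed 17 h at 37 C to compounds together with rosiglitazone at 50 nM final, with the beta-lactamase readout taken in the same wells.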

[7] = qHTS assay for small molecule agonists of the antioxidant response element (ARE) signaling pathway - cell viability counter screen (AID 743203; calls by dose curve; also: nearly all actives have a fitted effect of over 55% in size)
In short: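 Seeded at 2,000 cells/well, ARE-bla HepG2 cells were incubated 5 hrs before compound addition. After 16 hrs of treatment at 37C with 5% CO2, CellTiter-Glo reagent was added and luminescence read 30 min later.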

[8] = qHTS assay for small molecule activators of the heat shock response signaling pathway - cell viability counter screen (AID 743209); also: nearly all actives have a fitted effect of over 50% in size
In short: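 First, HSE-bla HeLa cells were seeded at 1500 cells/well and kept overnight at 37 C. Next, compounds were pinned in and incubated 5 h. After the FRET substrate step, CellTiter-Glo was added and luminescence read 30 min later.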

[9] = qHTS assay for small molecule activators of the heat shock response signaling pathway (AID 743210; active = well fitted activation curve with a large enough effect in the signal ratio in the repeat runs, with a control signal flat, not every such curve was filed as active; the % refers to the signal ratio;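 also: HeLa cells with beta-lactamase reporter driven by heat shock elements; series mostly up to about 63 µM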)
In short: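 In HSE-bla HeLa cells, 5 h compound incubation (37 C) precedes addition of LiveBLAzer B/G substrate; after 2.5 h at room temperature, fluorescence intensity indicates reporter induction.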

[10] = qHTS assay to identify small molecule agonists of the peroxisome proliferator-activated receptor delta (PPARd) signaling pathway - cell viability counter screen (AID 743211); also: nearly all actives have a fitted effect of over 55% in size
In short: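 qHTS cell viability: PPARd-bla HEK293H; 17 h cpd, 37C; CellTiter-Glo, luminescence at 30 min RT.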

[11] = qHTS assay to identify small molecule antagonists of the peroxisome proliferator-activated receptor delta (PPARd) signaling pathway - cell viability counter screen (AID 743213); also: nearly all actives have a fitted effect of over 50% in size
In short: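 Viability counter-screen, qHTS format: PPARd-bla HEK293H, L165041 300 nM final, 17 h compound exposure at 37 C, CellTiter-Glo luminescence after 30 min RT.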

[12] = target: Peroxisome proliferator-activated receptor delta (Homo sapiens) (UniProt Q03181); experiment: qHTS assay to identify small molecule antagonists of the peroxisome proliferator-activated receptor delta (PPARd) signaling pathway (AID 743215; active = well fitted inhibition curve with a large enough effect in the signal ratio in the repeat runs, not every such curve was filed as active; the % refers to the signal ratio;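 also: cells stimulated with agonist L165041 at 300 nM final during compound exposure; series mostly up to about 62 µM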)
In short: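 Inhibition of L165041-driven (300 nM final) PPARd signaling is scored in HEK293H UAS-bla cells. Exposure lasts 17 h at 37 C; beta-lactamase activity is then read by FRET substrate fluorescence after 2 h at room temperature.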

[13] = qHTS assay to identify small molecule agonists of the farnesoid-X-receptor (FXR) signaling pathway - cell viability counter screen (AID 743218); also: nearly all actives have a fitted effect of over 45% in size
In short: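 Cytotoxicity counter-screen run in parallel, same wells: FXR-UAS-bla HEK 293T cells dosed 16 h at 37 C, viability read by CellTiter-Glo luminescence after 30 min at room temperature.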

[14] = qHTS assay to identify small molecule antagonists of the farnesoid-X-receptor (FXR) signaling pathway - cell viability counter screen (AID 743221; active = well fitted cell-killing curve with a large enough effect in the repeat runs, not every such curve was filed as active; also: nearly all actives have a fitted effect of over 50% in size)
In short: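 After a 5 h settling period, FXR-bla HEK 293T cells receive compound and chenodeoxycholic acid (50 uM final) and incubate 16 h at 37 C; CellTiter-Glo luminescence, read after 30 min at room temperature, reports cell viability.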

[15] = target: Vitamin D3 receptor (Homo sapiens) (UniProt P11473); experiment: qHTS assay to identify small molecule antagonists of the vitamin D receptor (VDR) signaling pathway (AID 743223; active = well fitted inhibition curve with a large enough effect in the signal ratio in the repeat runs, not every such curve was filed as active; the % refers to the signal ratio)
In short: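 Reporter line VDR-bla; stimulus 1alpha,25-(OH)2 vitamin D3, 3 nM final; compound co-addition, 16 h 37C/5% CO2; LiveBLAzer B/G substrate 2 h RT; fluorescence intensity.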

[16] = target: Peroxisome proliferator-activated receptor delta (Homo sapiens) (UniProt Q03181); experiment: qHTS assay to identify small molecule agonists of the peroxisome proliferator-activated receptor delta (PPARd) signaling pathway (AID 743212; calls by dose curve)
In short: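 HEK293H UAS-bla reporter cells, human PPARd system; compounds delivered in DMSO after 5 h plating, then at 37 C. Beta-lactamase FRET read, 2 h RT substrate step.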

[17] = target: Bile acid receptor (Homo sapiens) (UniProt Q96RI1); experiment: qHTS assay to identify small molecule antagonists of the farnesoid-X-receptor (FXR) signaling pathway (AID 743217; active = well fitted inhibition curve with a large enough effect in the signal ratio in the repeat runs, not every such curve was filed as active; the % refers to the signal ratio)
In short: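 Antagonist mode against 50 uM (final) chenodeoxycholic acid stimulation in FXR-bla HEK 293T cells, 16 h at 37 °C. Inhibition detected as reduced beta-lactamase activity via LiveBLAzer B/G FRET fluorescence after 2 h at room temperature.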

[18] = target: Bile acid receptor (Homo sapiens) (UniProt Q96RI1); experiment: qHTS assay to identify small molecule agonists of the farnesoid-X-receptor (FXR) signaling pathway (AID 743220; active = well fitted activation curve with a large enough effect in the signal ratio in the repeat runs, not every such curve was filed as active; the % refers to the signal ratio)
In short: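 Beta-lactamase reporter under UAS control in GeneBLAzer FXR HEK 293T cells (5000/well) measured with LiveBLAzer FRET substrate after 2 h at room temperature. Compound exposure lasted 16 h at 37C.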

[19] = target: Vitamin D3 receptor (Homo sapiens) (UniProt P11473); experiment: qHTS assay to identify small molecule agonists of the vitamin D receptor (VDR) signaling pathway (AID 743222; calls by dose curve)
In short: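 Quantitative HTS agonist-mode screen: compounds in DMSO were pin-transferred onto VDR-bla cells and incubated 16 h at 37C, 5% CO2. Reporter activity was detected with LiveBLAzer B/G FRET substrate after 2 h at room temperature.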

[20] = qHTS assay for small molecule agonists of the antioxidant response element (ARE) signaling pathway (AID 743202; active = well fitted activation curve with a large enough effect in the signal ratio in the repeat runs, not every such curve was filed as active; the % refers to the signal ratio)
In short: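 An ARE-responsive beta-lactamase gene stably integrated in HepG2 cells serves as reporter. After 5 h plating and 16 h compound incubation at 37 C, fluorescence of the B/G FRET substrate was measured.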
% is scaled to controls: 0 for no effect and ±100 for the full control effect.

Chain of Aryl hydrocarbon receptor (Homo sapiens) (P35869 whole entry, looked up): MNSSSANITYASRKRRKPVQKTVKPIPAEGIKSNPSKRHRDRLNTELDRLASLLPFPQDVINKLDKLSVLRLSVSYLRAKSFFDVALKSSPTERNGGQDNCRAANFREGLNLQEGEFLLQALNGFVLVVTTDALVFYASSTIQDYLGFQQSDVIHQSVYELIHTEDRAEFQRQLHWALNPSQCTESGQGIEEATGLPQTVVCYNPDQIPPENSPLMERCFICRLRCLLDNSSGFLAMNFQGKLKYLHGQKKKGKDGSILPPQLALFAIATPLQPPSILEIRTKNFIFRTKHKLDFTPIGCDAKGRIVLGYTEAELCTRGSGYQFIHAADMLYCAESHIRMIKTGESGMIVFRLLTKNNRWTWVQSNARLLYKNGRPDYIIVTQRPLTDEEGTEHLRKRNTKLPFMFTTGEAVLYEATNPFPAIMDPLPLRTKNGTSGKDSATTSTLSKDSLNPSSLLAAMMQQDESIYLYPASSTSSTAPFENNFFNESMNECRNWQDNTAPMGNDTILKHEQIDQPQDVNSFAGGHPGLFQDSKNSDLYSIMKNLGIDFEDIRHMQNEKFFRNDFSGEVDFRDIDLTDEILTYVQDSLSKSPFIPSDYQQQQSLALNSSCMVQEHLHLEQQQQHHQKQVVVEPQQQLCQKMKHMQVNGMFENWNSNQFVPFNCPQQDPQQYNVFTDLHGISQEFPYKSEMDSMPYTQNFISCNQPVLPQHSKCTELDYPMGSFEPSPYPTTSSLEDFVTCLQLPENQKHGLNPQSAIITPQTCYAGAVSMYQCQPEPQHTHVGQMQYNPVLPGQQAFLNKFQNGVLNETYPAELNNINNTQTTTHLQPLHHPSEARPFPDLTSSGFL
Chain of Vitamin D3 receptor (Homo sapiens) (P11473 whole entry, looked up): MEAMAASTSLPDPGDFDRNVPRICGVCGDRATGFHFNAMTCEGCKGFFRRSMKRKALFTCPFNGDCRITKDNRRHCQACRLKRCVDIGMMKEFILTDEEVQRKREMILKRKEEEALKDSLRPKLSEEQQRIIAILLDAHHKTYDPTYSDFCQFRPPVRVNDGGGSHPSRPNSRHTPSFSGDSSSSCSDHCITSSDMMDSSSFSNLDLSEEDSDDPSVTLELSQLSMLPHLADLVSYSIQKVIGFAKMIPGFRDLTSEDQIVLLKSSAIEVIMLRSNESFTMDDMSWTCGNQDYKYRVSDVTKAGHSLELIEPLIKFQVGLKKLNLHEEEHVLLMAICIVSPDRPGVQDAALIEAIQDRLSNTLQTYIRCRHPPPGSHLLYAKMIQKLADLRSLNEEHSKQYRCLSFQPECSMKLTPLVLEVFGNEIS
Chain of Bile acid receptor (Homo sapiens) (Q96RI1 whole entry, looked up): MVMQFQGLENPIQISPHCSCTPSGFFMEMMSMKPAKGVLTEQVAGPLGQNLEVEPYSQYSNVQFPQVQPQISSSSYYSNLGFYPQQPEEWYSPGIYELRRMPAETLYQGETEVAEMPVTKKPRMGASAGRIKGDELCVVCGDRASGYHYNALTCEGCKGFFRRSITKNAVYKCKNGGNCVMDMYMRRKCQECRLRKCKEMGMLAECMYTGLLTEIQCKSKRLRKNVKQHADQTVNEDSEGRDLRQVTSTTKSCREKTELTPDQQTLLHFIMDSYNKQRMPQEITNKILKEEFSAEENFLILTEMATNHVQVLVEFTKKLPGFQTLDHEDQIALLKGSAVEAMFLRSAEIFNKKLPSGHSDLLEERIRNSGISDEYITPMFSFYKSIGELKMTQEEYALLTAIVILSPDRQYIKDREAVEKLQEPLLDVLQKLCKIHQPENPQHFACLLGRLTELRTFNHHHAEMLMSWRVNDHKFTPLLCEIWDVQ
Chain of Peroxisome proliferator-activated receptor delta (Homo sapiens) (Q03181 whole entry, looked up): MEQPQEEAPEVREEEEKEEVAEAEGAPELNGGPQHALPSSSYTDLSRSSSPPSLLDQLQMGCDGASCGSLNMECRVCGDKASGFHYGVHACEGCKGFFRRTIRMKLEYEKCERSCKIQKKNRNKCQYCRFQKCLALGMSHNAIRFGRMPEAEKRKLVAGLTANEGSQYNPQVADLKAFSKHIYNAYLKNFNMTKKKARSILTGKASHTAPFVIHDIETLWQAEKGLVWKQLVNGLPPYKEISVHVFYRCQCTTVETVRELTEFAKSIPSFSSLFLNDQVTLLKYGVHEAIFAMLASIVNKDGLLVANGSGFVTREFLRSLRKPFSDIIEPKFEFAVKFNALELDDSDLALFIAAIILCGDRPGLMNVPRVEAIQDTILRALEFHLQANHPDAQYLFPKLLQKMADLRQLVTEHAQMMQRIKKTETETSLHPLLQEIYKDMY
Chain of Peroxisome proliferator-activated receptor gamma (Homo sapiens) (P37231 whole entry, looked up): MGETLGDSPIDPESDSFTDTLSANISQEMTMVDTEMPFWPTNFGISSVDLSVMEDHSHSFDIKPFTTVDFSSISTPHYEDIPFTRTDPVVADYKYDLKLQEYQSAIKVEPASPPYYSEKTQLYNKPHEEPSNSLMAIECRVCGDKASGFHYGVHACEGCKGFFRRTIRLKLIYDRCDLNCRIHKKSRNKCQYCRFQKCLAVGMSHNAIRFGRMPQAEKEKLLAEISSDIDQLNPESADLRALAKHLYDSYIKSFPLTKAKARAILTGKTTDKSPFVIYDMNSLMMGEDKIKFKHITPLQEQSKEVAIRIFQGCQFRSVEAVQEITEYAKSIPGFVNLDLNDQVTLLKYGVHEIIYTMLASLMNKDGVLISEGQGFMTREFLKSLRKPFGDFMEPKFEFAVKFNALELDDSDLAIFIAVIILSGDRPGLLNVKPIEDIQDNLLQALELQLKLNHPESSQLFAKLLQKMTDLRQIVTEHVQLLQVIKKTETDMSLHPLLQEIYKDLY

CC1=C(O)C(=O)CO1
inactive: outcome [1] | Potency [2] | outcome [3] | outcome [4] | outcome [5] | outcome [6] | outcome [7] | Potency [8] | outcome [9] | outcome [10] | outcome [11] | outcome [12] | outcome [13] | outcome [14] | outcome [15]

COC(=O)N/N=C/c1c[n+]([O-])c2ccccc2[n+]1[O-]
inactive: outcome [1] | Potency [2] | outcome [3] | outcome [4] | outcome [5] | outcome [6] | outcome [7] | Potency [8] | outcome [9] | outcome [10] | outcome [16] | outcome [11] | outcome [12] | outcome [17] | outcome [14]

COc1cc(C(=O)NC2CCCNC2)cc(OC)c1OC (centres undefined)
inactive: outcome [1] | Potency [2] | outcome [3] | outcome [4] | outcome [5] | outcome [6] | outcome [7] | Potency [8] | outcome [9] | outcome [10] | outcome [13] | outcome [18] | outcome [14] | outcome [19] | outcome [15]

CCCC(=O)CC
inactive: outcome [1] | Potency [2] | outcome [3] | outcome [4] | outcome [5] | outcome [6] | Potency [20] | outcome [7] | Potency [8] | outcome [10] | outcome [16] | outcome [11] | outcome [12] | outcome [13] | outcome [14] | outcome [19] | outcome [15]

CC(O)C(CO)C(C)O (centres undefined)
inactive: outcome [1] | Potency [2] | outcome [3] | outcome [4] | outcome [5] | Potency [20] | outcome [7] | Potency [8] | outcome [9] | outcome [10] | outcome [16] | outcome [11] | outcome [12] | outcome [13] | outcome [14]

CC(CC(=O)Cl)CC(C)(C)C (centres undefined)
inactive: outcome [1] | Potency [2] | outcome [3] | outcome [4] | outcome [5] | outcome [6] | Potency [20] | outcome [7] | Potency [8] | outcome [10] | outcome [11] | outcome [13] | outcome [14] | outcome [19]

CCCCC(CC)CCC(CC(C)C)OS(=O)(=O)O (centres undefined)
inactive: outcome [1] | Potency [2] | outcome [3] | outcome [4] | outcome [5] | outcome [6] | outcome [7] | Potency [8] | outcome [9] | outcome [10] | outcome [11] | outcome [17] | outcome [13] | outcome [19] | outcome [15]

NC[C@H]1O[C@H](O[C@H]2[C@H](O)[C@@H](O[C@H]3O[C@H](CO)[C@@H](O)[C@H](N)[C@H]3O)[C@H](N)C[C@@H]2N)[C@H](N)[C@@H](O)[C@@H]1O
inactive: outcome [1] | Potency [2] | outcome [3] | outcome [4] | outcome [5] | outcome [6] | Potency [20] | outcome [7] | Potency [8] | outcome [10] | outcome [11] | outcome [13] | outcome [14] | outcome [19] | outcome [15]

N=C(N)N1CCc2ccccc2C1
inactive: outcome [1] | Potency [2] | outcome [3] | outcome [4] | ratio activity, negative = inhibition [5] -11.9% [at 5.95 µM] | activity change, negative = cytotoxicity [6] 0.134% [at 5.95 µM] | viability change, negative = cytotoxic [7] -8.38% [at 8.36 µM] | activity change, negative = cytotoxicity [8] 14.1% [at 5.95 µM] | activation [9] -0.5% [at 5.95 µM] | activity change, negative = cytotoxicity [10] 3.73% [at 5.95 µM] | viability change, negative = cytotoxic [11] -9.71% [at 6.26 µM] | ratio activity, negative = inhibition [12] -18.7% [at 6.26 µM] | viability change, negative = cytotoxic [13] 5.62% [at 5.95 µM] | activity change, negative = cytotoxicity [14] -6.73% [at 5.95 µM] | activation [19] 4.08% [at 6.01 µM]

CCCCCC(CC)OC(=O)CCCOc1ccc(Cl)cc1Cl (centres undefined)
inactive: outcome [1] | Potency [2] | outcome [3] | outcome [4] | outcome [5] | outcome [6] | outcome [7] | Potency [8] | outcome [9] | outcome [16] | outcome [11] | outcome [12] | outcome [13] | outcome [14] | outcome [19] | outcome [15]

CCC(=O)OCCOc1ccccc1
inactive: outcome [1] | Potency [2] | outcome [3] | outcome [4] | outcome [5] | outcome [6] | outcome [7] | Potency [8] | outcome [9] | outcome [11] | outcome [13] | outcome [14] | outcome [19] | outcome [15]

COc1cc2nc(N3CCN(C(=O)C4CCCO4)CC3)nc(N)c2cc1OC (centres undefined)
inactive: outcome [1] | Potency [2] | outcome [3] | outcome [4] | outcome [5] | outcome [6] | outcome [7] | Potency [8] | outcome [9] | outcome [10] | outcome [16] | outcome [11] | outcome [12] | outcome [13] | outcome [14]

CCCCCCC(O)CO (centres undefined)
inactive: outcome [1] | Potency [2] | outcome [3] | outcome [4] | outcome [5] | outcome [6] | outcome [7] | Potency [8] | outcome [9] | outcome [10] | outcome [11] | outcome [12] | outcome [17] | outcome [13] | outcome [14]

CCOCCOCCOC(C)=O
inactive: outcome [1] | Potency [2] | outcome [3] | outcome [4] | outcome [6] | Potency [20] | outcome [7] | Potency [8] | outcome [9] | outcome [10] | outcome [16] | outcome [11] | outcome [12] | outcome [17] | outcome [13] | outcome [18] | outcome [14] | outcome [19]

C[C@@H](CN1CC(=O)NC(=O)C1)N1CC(=O)NC(=O)C1
inactive: outcome [1] | Potency [2] | outcome [3] | outcome [4] | outcome [5] | outcome [6] | outcome [7] | Potency [8] | outcome [9] | outcome [16] | outcome [11] | outcome [12] | outcome [13] | outcome [14] | outcome [19] | outcome [15]

O=S(=O)(O)CC(O)CCl (centres undefined)
inactive: outcome [1] | Potency [2] | outcome [3] | outcome [4] | outcome [5] | outcome [6] | outcome [7] | Potency [8] | outcome [9] | outcome [10] | outcome [11] | outcome [17] | outcome [13] | outcome [18] | outcome [14] | outcome [19] | outcome [15]

CC(O)CCCCn1c(=O)c2c(ncn2C)n(C)c1=O (centres undefined)
inactive: outcome [1] | Potency [2] | outcome [3] | outcome [4] | outcome [5] | outcome [6] | Potency [20] | outcome [7] | Potency [8] | outcome [9] | outcome [16] | outcome [11] | outcome [12] | outcome [13] | outcome [19] | outcome [15]

CC(C)(C)OC(=O)c1ccccc1C(=O)O
inactive: outcome [1] | Potency [2] | outcome [3] | outcome [4] | outcome [5] | outcome [6] | Potency [20] | outcome [7] | Potency [8] | outcome [16] | outcome [11] | outcome [12] | outcome [17] | outcome [13] | outcome [19] | outcome [15]

Source: PubChem BioAssay (Tox21)
